This note sets out measurements from the supplement of paper PMC13380429.

This assay has as its system Vero E6 infected with SARS-CoV-2. The experiment in a line: inhibition of SARS-CoV-2 cytopathic effect; higher = more antiviral protection, active = above 15. Particulars: 48 h.

A number with no mark means an inactive call.

As to `O=C(O)C1=C(CSc2nnnn2CS(=O)(=O)O)CS[C@@H]2[C@H](NC(=O)[C@H](O)c3ccccc3)C(=O)N12` [Cefonicid (sodium)], the “inhibition of SARS-CoV-2 cytopathic effect” value (shortened to “inhibition”) (1 nM) is -0.91%; the “inhibition” value (8.33 nM) was -1.09%; the “inhibition” value (100 nM) was 0.45%; the “inhibition” value (833.33 nM) was 0.79%; the “inhibition” value (10000 nM) is 1.23%.

`O=C(NC(=O)c1c(F)cccc1F)Nc1cc(Cl)c(OC(F)(F)C(F)C(F)(F)F)cc1Cl` (stereo not given) [lufenuron]: the “inhibition” value is, setting by setting: (1 nM) 1.67%; (8.33 nM) 2.18%; (100 nM) -1.16%; (833.33 nM) 2.95%; (10000 nM) 1.2%.

As to `CC1=C(CC(=O)O)c2cc(F)ccc2/C1=C\c1ccc(S(C)(=O)=O)cc1` [exisulind], the “inhibition” value (1 nM) was -5.21%; the “inhibition” value (8.33 nM) was -2.14%; the “inhibition” value (100 nM) was -3.65%; the “inhibition” value (833.33 nM) was 0.09%; the “inhibition” value (10000 nM) is -2.3%.

On to `COc1ccc(C[C@H]2NC[C@H](O)[C@H]2OC(C)=O)cc1` [anisomycin], for which the “inhibition” value runs as follows: (1 nM) 3.91%; (8.33 nM) 6%; (100 nM) 44.2% (active); (833.33 nM) 7.95%; (10000 nM) -30.6%.

Take `NCCC[C@H](N)C(=O)O` [ornithine]: the “inhibition” value (1 nM) is -1.52%; the “inhibition” value (8.33 nM) is -1.05%; the “inhibition” value (100 nM) was -1.8%; the “inhibition” value (833.33 nM) is -2.37%; the “inhibition” value (10000 nM) is 2.35%.

Regarding `NC1(Cc2ccc(Cl)cc2)CCN(c2ncnc3[nH]ccc23)CC1`, the “inhibition” value was -1.05% (1 nM); 0.05% (8.33 nM); -0.65% (100 nM); 0.89% (833.33 nM); -9.28% (10000 nM).

On to `CN(C)Cc1cccc(N=C(c2ccccc2)c2c(O)[nH]c3cc(C(=O)N(C)C)ccc23)c1`, for which the “inhibition” value is, setting by setting: (1 nM) 1.09%; (8.33 nM) 1.08%; (100 nM) 1.9%; (833.33 nM) -0.95%; (10000 nM) -4.44%.

`CC(=O)NC[C@H]1CN(c2ccc(N3CCOCC3)c(F)c2)C(=O)O1` [linezolid]: the “inhibition” value was -5.81% (1 nM); 4.06% (8.33 nM); 2.87% (100 nM); -0.71% (833.33 nM); 3.13% (10000 nM).

In the case of `CCNC(=O)c1n[nH]c(-c2cc(Cl)c(O)cc2O)c1-c1ccc(OC)cc1`, the “inhibition” value is -4.03% (1 nM); -4.15% (8.33 nM); -2.27% (100 nM); -3.38% (833.33 nM); -0.29% (10000 nM).

On to `CSc1nc2ccc3nc(NC(=O)C(c4ccccc4)c4ccccc4)sc3c2s1`, for which the “inhibition” value is 1.77% (1 nM); 1.67% (8.33 nM); 1.24% (100 nM); 1.38% (833.33 nM); -1.25% (10000 nM).

As to `Nc1ccc(S(=O)(=O)Nc2ccc(Cl)nn2)cc1` [sulfachlorpyridazine], the “inhibition” value runs as follows: (1 nM) 0.57%; (8.33 nM) -0.21%; (100 nM) 1.77%; (833.33 nM) -1.32%; (10000 nM) 0.69%.

Take `CS(=O)(=O)N1CCc2c(-c3cnc(N)nc3)nc(N3CCOCC3)nc21`: the “inhibition” value is, setting by setting: (1 nM) -2.71%; (8.33 nM) 1.07%; (100 nM) 1.27%; (833.33 nM) -3.9%; (10000 nM) -8.89%.

In the case of `Cc1occc(=O)c1[O-].Cc1occc(=O)c1[O-].[O]=[V+2]` [bis(maltolato)oxovanadium(IV)], the “inhibition” value was 1.28% (1 nM); 1.37% (8.33 nM); 0.44% (100 nM); -2.57% (833.33 nM); -1.02% (10000 nM).

Regarding `COc1ccc2c(C(=S)N(C)CC(=O)O)cccc2c1C(F)(F)F` [tolrestat], the “inhibition” value reads like this: (1 nM) 0.38%; (8.33 nM) -0.6%; (100 nM) -3.79%; (833.33 nM) -3.61%; (10000 nM) -5.09%.

For the compound `CN1CCN(CC/C=C2/c3ccccc3Sc3ccc(S(=O)(=O)N(C)C)cc32)CC1` [thiothixene], the “inhibition” value is -3.86% (1 nM); -3.67% (8.33 nM); -4.39% (100 nM); -3.71% (833.33 nM); 14% (10000 nM).

Consider `CCOC(=O)c1ccc(N)cc1` [benzocaine], for which the “inhibition” value was -3.23% (1 nM); -2.13% (8.33 nM); -1.89% (100 nM); -4.68% (833.33 nM); -1.78% (10000 nM).

For the compound `CN1CCN(c2ccc(/C=C(\C#N)c3ccccc3Br)cc2)CC1`, the “inhibition” value is, setting by setting: (1 nM) 2.51%; (8.33 nM) -1.94%; (100 nM) -3.13%; (833.33 nM) -2.26%; (10000 nM) -2.17%.

For `Cc1cc(C)nc(NS(=O)(=O)c2ccc(NC(=S)NC(=O)COc3ccc(Br)cc3Cl)cc2)n1`, the “inhibition” value reads like this: (1 nM) -1.5%; (8.33 nM) -0.46%; (100 nM) -0.98%; (833.33 nM) -2.23%; (10000 nM) 0.9%.

On to `Cc1cc(C)c(S(=O)(=O)n2cc(C)cc2C)c(C)c1`, for which the “inhibition” value reads like this: (1 nM) -0.12%; (8.33 nM) -0.02%; (100 nM) 2.14%; (833.33 nM) 0.3%; (10000 nM) -1.17%.
